High-throughput results from PubChem.
A selection: hits, their analogues and other compounds. The true share with any hit is near 4%.
MITF act: increases MITF-driven TRPM1 promoter luciferase signal. AID 588334. activation, % at 12.5 µM. actives 0.75% (n = 300,000). SK-MEL-5 TRPM1-promoter luciferase, 24 h; % of positive control, neutral wells = 0;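 active = mean activation of at least 80% with every replicate also reaching 80%; inconclusive = mean reaches 80% but some replicate falls short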;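 note: 0% = neutral control wells and 100% = parthenolide positive control wells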
MITF TRPM1 inh: MITF TRPM1 promoter inhibition in SK-MEL-5 cells | SK-MEL-5 TRPM1 promoter luciferase, 24 h | inhibition, % at 12.5 µM | actives 0.83% (n = 330,000);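 active = mean inhibition across replicates of 60% or more, whatever share of single replicates reaches that level; inconclusive = some that reach 60%, reason not given; inactive = mean inhibition across replicates below 60%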
PAX8 inh HTS: lowers PAX8-driven luciferase in RMG-I cells; RMG-I TPO-luciferase reporter, SteadyGlo, 24 h; inhibition, % at 12.6 µM; actives 1.2% (n = 360,000);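 active = mean replicate inhibition at least 60% with every replicate also reaching 60%; inconclusive = only one of the two criteria is met; inactive = mean below 60% and not all replicates reaching 60%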;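 note: luciferase light reporting Pax8 driven TPO promoter activity; plate controls were median of neutral control wells for no effect and mitoxantrone controls for full effect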
Wnt act: activators of Wnt/beta-catenin signaling; AID 743398; Wnt/beta-catenin reporter cell assay, activator, plate reader; actives 1.2% (n = 300,000); activation, % at 9.35 µM; in the data active = activation above about 30%, passing the limit was not always enough; inconclusive = no clear call, values can overlap the other calls;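 note: 0% = neutral control wells and 100% = positive control wells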
EWS-Fli block: blocks EWS/Fli oncoprotein-driven transcription | inhibition, % at 12.6 µM | A673 NR0B1-luciferase reporter, viability-normalised | actives 0.67% (n = 350,000);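 active = mean inhibition of at least 50% after viability correction, with every replicate also passing that limit; inconclusive = mean reaches 50% but only one of two replicates passes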;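 note: firefly luciferase signal divided by Alamar Blue viability fluorescence both relative to DMSO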
esBAF inh: SWI/SNF esBAF complex inhibition; actives 2% (n = 350,000); reporter increase, % at 12.5 µM; mouse ES cells, Bmi1-luciferase knock-in reporter, 24 h; 100% = twice the neutral-well signal; in the data active = activation above about 40%; inconclusive = no clear call, values can overlap the other calls;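 note: 0% = median of the plate's neutral control wells and 100% = double that signal; a rise in the Bmi1 reporter signal indicates esBAF inhibition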
Starred values were filed as active, the others as inactive; ? = inconclusive; / = no result given; ! = not active in a repeat.

SMILES	MITF act	MITF TRPM1 inh	PAX8 inh HTS	Wnt act	EWS-Fli block	esBAF inh
CCCNC(=O)C[C@@H]1CC[C@@H]2[C@H](COc3ccc(NC(=O)c4cc(C)on4)cc3C(=O)N2C)O1	/	/	0	/	1	2
Cc1ccc(N2CS(=O)(=O)/C(=C/N(C)C)C2=O)cc1	68	-60	-136	49*	/	15
N/C(=N\OC(=O)COc1ccc(Br)cc1Cl)c1ccncc1	130*	-127	-254	67*	-57	/
C[C@H]1CN([C@@H](C)CO)C(=O)c2cccc(NS(C)(=O)=O)c2O[C@@H]1CN(C)C(=O)Nc1ccccc1	/	/	0	/	-4	-1
CCC(CC)c1nnc(NC(=O)c2ccc3ccccc3n2)s1	11	-12	/	/	/	53*
C(=NOCCc1ccccc1)c1ccncc1	91*	-100	-132	0	-106	49*
C[C@@H]1CN([C@@H](C)CO)C(=O)c2cc(NS(=O)(=O)c3ccc(F)cc3)ccc2O[C@@H](C)CCCCO[C@@H]1CN(C)C(=O)CCCN(C)C	/	/	-17	/	3	-1
Cc1ccc(NC(=O)CN(C)C(=O)CCOc2cccc(C)c2)cc1	6	-4	-9	31*	/	/
CC(C)CNC(=O)c1cc(-c2ccc3c(c2)OCO3)on1	/	/	-116	35*	7	3
C[C@H](CO)N1C[C@H](C)[C@H](CN(C)S(=O)(=O)c2ccc(Cl)cc2)OCCCC[C@H](C)Oc2ccc(NC(=O)c3ccccc3)cc2C1=O	/	/	33	/	7	11
C[C@@H]1CN([C@@H](C)CO)C(=O)c2cccc(NC(=O)c3cnccn3)c2O[C@H]1CN(C)S(=O)(=O)c1ccccc1	/	/	-7	/	-8	1
O=C(Nc1ccccc1)N1C[C@@H]2N[C@H](C1)C2c1ccc(-c2ccccc2)cc1 (stereo partly drawn)	/	/	-18	/	-3	/
C[C@H](CO)N1C[C@H](C)[C@@H](CN(C)C(=O)Nc2ccc(C(F)(F)F)cc2)Oc2c(NC(=O)Nc3ccccc3)cccc2C1=O	-7	6	-6	-4	64*!	10
Nc1ccccc1N=Cc1ccc(-c2cccc(Cl)c2)o1	46	-51	-112	14	-145	98*
CCCCOc1ccc(CSc2n[nH]c(C)n2)cc1	93*	-92	/	/	/	7
O=C(c1cc(COc2cccc(C(F)(F)F)c2)on1)N1CCc2ccccc2C1	17	-17	-17	1	7	-12
CO[C@H]1CN(C)C(=O)c2ccc(NC(=O)C3CC3)cc2OC[C@H](C)N(CCC(F)(F)F)C[C@@H]1C	/	/	4	/	/	/
O=C(C=Cc1ccccn1)c1ccccc1O	-88	88*	-13	-3	2	35
COc1ccc(-c2coc3cc(O)cc(O)c3c2=O)cc1OC	67	-66	-102	25	-46	54*
Cc1cc(C)cc(NC(=O)CSc2nnc(-c3ccccc3C)o2)c1	27	-24	/	/	/	18
C[C@@H]1CCCCO[C@@H](CN(C)C(=O)Cc2ccccc2)[C@@H](C)CN([C@@H](C)CO)C(=O)c2cc(NC(=O)Nc3ccc(C(F)(F)F)cc3)ccc2O1	/	/	79*	/	-4	-4
O=C1CCC(=O)N1CC1CC2CCC1C2 (stereo not drawn)	2	-3	-1	0	63*	-6
O=C(c1ccccc1)C1OC1C(=O)c1ccccc1 (stereo not drawn)	-35	36	72*	13	1	53*
CSc1nc(-c2ccccc2)nn1S(=O)(=O)c1ccccc1	2	-1	/	2	/	8
COCC(=O)N1CC2(C1)[C@H](c1ccc(-c3ccccc3)cc1)[C@H](CO)N2C(=O)COC	/	/	/	/	1	/
SMILES	MITF act	MITF TRPM1 inh	PAX8 inh HTS	Wnt act	EWS-Fli block	esBAF inh
CC1=NOC(=O)/C1=C\c1ccc(-c2ccc(Cl)c(C(=O)O)c2)o1	0	3	8	0	-1	/
Cc1cccc(-n2c(O)c(C=NCc3ccccn3)c3ccccc3c2=O)c1	-11	10	26	1	3	-4
Cc1nnc(NC(=O)c2nc(S(=O)(=O)Cc3ccccc3)ncc2Cl)s1	-35	35	6	-4	58*	6
c1ccc(CCCNCCCn2cnc3c(OCc4ccccc4)ncnc32)cc1	-78	78*	-4	-4	16	-4
COc1ccc(-c2cn(CC[C@@H]3CC[C@H](NC(=O)Cc4ccccn4)[C@H](CO)O3)nn2)cc1	/	/	90*	/	3	2
C[C@@H]1CN([C@H](C)CO)C(=O)c2cc(C#C[C@@H](C)O)cnc2O[C@H]1CN(C)Cc1ccccn1	/	/	/	/	-7	-5
O=C(O)CCn1nnc2ccccc21	1	3	-8	47*	5	/
COc1cccc2cc(C(=O)N3CCc4ccccc4C3)c(=O)oc12	49	-48	/	/	/	78*
Nc1cc2c3c(cccc3c1)C(=O)N(CCN1CCCC1)C2=O	-88	90*	11	1	39	-14
CO[C@@H]1CN(C)C(=O)c2cc(NS(C)(=O)=O)ccc2OC[C@H](C)N(CCC(F)(F)F)C[C@@H]1C	/	/	/	/	-3	-5
c1c2c(cc3sc(N4CCOCC4)nc13)OCO2	/	-21	/	/	/	-22
CCCCCCCCCCCCCC(=O)NO	/	8	5	-15	55*	/
c1cncc(CSc2ccc(-c3cccs3)nn2)c1	67	-61	-12	14	-26	56*
NC(=O)COC(=O)CC1CC2CCC1C2 (stereo not drawn)	5	-5	11	1	1	-7
CC(C)c1ccc(OCC(=O)N2CCCCCC2)c(Br)c1	64	-58	-128	43*	-1	51*
CCCNC(=O)C[C@H]1C[C@@H]2c3cc(NC(=O)Nc4ccccc4)ccc3O[C@@H]2[C@H](CO)O1	/	/	11	/	-4	0
O=C(NCCc1cccs1)c1ccc(Cl)c(Cl)c1	94*	-95	-224	37*	-73	/
COc1ccccc1S(=O)(=O)N(C)C[C@@H]1Oc2cc(C#CCC3CCCC3)ccc2S(=O)(=O)N([C@H](C)CO)C[C@@H]1C	/	/	64*	/	28	-4
COc1ccccc1[C@]1(C)ON(c2ccccc2C(F)(F)F)C1=O	-58	59	48	-2	1	-8
CO[C@@H]1CN(C)C(=O)c2ccc(NC(=O)c3ccccn3)cc2OC[C@@H](C)N(Cc2ccccn2)C[C@H]1C	/	/	0	/	4	-2
Cc1cc(C)nc(Nc2n[nH]c(-c3ccc(N)cc3)n2)n1	/	-24	-103	47*	/	11
COCCOC(=O)N1C(=O)[C@@]2(c3ccccc31)[C@H](c1ccccc1OCCO)N1[C@H](c3ccccc3)[C@H](c3ccccc3)OC(=O)[C@H]1[C@@H]2C(=O)NC[C@H](O)c1ccccc1	/	/	109*	/	6	/
CCCCC1Cc2[nH]c(=S)[nH]c(=O)c2C(c2ccc(F)cc2)O1 (stereo not drawn)	/	/	95*	0	7	-1
COc1ccc(C(=O)Nc2ccccc2C(=O)Nc2ccccc2)cc1	/	/	-55	26	-53	46*
CCC(=O)Nc1ccc2c(c1)OC[C@H](C)N(Cc1ccccn1)C[C@@H](C)[C@H](OC)CN(C)C2=O	/	/	14	/	3	-8
O=C(N/N=C/c1ccc([N+](=O)[O-])o1)c1ccc2c(c1)OCO2	-98	98*	51	9	/	/
